High-throughput results: PubChem, SRMLSC
An excerpt weighted towards active compounds, which were near 6.3% of everything screened.
Spn DPM-DC inh: S. pneumoniae DPM-DC inhibitors, primary screen, biochemical, PK/LDH-coupled NADH fluorescence; diphosphomevalonate decarboxylase (Streptococcus pneumoniae D39); purified DPM-DC; calls only at 10 µM; 0.49% of 65,000 active;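 active = the 320 compounds with the highest percent inhibition in the single-dose primary screen, excluding strongly autofluorescent ones, cut at about 32% in these data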;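 note: kinetic rate of NADH fluorescence loss reporting ADP formed by the decarboxylase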
Spn PMK inh: S. pneumoniae PMK inhibitors, primary screen, biochemical, mevalonate pathway, pilot trial included; phosphomevalonate kinase (Streptococcus pneumoniae D39); purified PMK, PK/LDH-coupled NADH absorbance 340 nm; inhibition, % at 10 µM; 0.49% of 65,000 active;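 active = top-ranked compounds by inhibition in the single 10 µM screen, taking a fixed number of the strongest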
NADH coupling: inhibitors of PK/LDH coupling enzymes, profiling panel, artefact control, biochemical, MLSMR library; coupled PK/LDH NADH assays, four targets; IC50, µM (highest dose often 10 µM); 0.02% of 65,000 active;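 active = single-dose screening hits from any of four coupled enzyme assays that gave an IC50 when retested across doses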;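 note: the DPM-DC format reads NADH fluorescence rather than 340 nm absorbance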
MK inhibit: S. pneumoniae MK inhibitors, primary screen, biochemical, PK/LDH-coupled NADH absorbance; purified MK, PK/LDH-coupled NADH absorbance 340 nm; inhibition, % at 10 µM; 0.48% of 65,000 active; AID 555, 2006;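 active = ranked among the strongest by inhibition in the single 10 µM screen, a fixed top-ranked set picked for dose follow-up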
Autofluor 339: intrinsic fluorescence of library compounds, ex339/em460 – biochemical, MLSMR library, data from DPM-DC assay, artefact control, profiling panel; compound autofluorescence, ex339/em460 nm, NADH buffer; stronger effect = higher value; 1 = no-compound wells, NADH background; fluorescence fold increase at 10 µM; 5.5% of 65,000 active;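 active = at 10 µM, mean starting fluorescence two-fold or more over control wells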;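 note: signal is the first read of a kinetic run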
A340 absorber: compound light absorbance at 340 nm, profiling panel, artefact control, biochemical, MLSMR library, data from PS, PMK, MK assays; 65,000 tested, under 10 active; compound absorbance at 340 nm, fold over control; AID 708, 2007; fold change at 10 µM;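 active = at 10 µM dose, initial 340 nm absorbance at least 2 fold that of control wells; inactive = change under 2 fold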;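 note: initial absorbance extrapolated from kinetic A340 decline of NADH oxidation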
A number is an active result; i = inactive; nt = no result shown.

SMILES	Spn DPM-DC inh	Spn PMK inh	NADH coupling	MK inhibit	Autofluor 339	A340 absorber
CC1CCN(S(=O)(=O)c2ccc(NC(=O)CN3CCN(C)CC3)cc2)CC1	i	i	i	48.0	i	i
CCN(CC)C(=O)C1CCCN(Cc2ccc(OC)c(C)c2)C1 (stereo not drawn)	i	i	i	51.0	i	i
Cc1ccc(S(=O)(=O)Nc2ccccc2C(N)=O)cc1	nt	i	i	i	3.9	i
Cc1cccn2c(=O)c3cc(C(=O)NC(C)C)c(=N)n(Cc4ccncc4)c3nc12	nt	i	i	i	3.72	i
O=C1NC(c2ccco2)Nc2ccccc21 (stereo not drawn)	nt	i	i	i	2.9	i
CCOC(=O)c1c(-c2cccs2)csc1NC(=O)c1ccncc1	nt	i	i	i	2.17	i
CC(C)CC(=O)Nc1cccc(-c2nc3ccccc3o2)c1	i	i	i	i	i	i
c1ccc(OCc2nc(-c3ccccc3)no2)cc1	i	i	i	i	i	i
O=C(CN1CCCC1)Nc1ccc(-c2nc3cc(NC(=O)CN4CCCC4)ccc3o2)cc1	nt	i	i	i	3.7	i
Cc1occc1C(=O)NC1CCCCCC1	i	i	i	i	i	i
N#Cc1nc(-c2ccccc2F)oc1N1CCCC1	nt	i	i	i	3.62	i
COC(=O)c1ccc2c(c1)N(Cc1nc(-c3cccc(C)c3)oc1C)C(=O)C1CCCN21 (stereo not drawn)	i	i	i	i	i	i
CNC(=O)c1[nH]cnc1C(=O)Nc1cccc(OC)c1	i	i	i	i	i	i
CCOC(=O)c1c(NC(=O)CN2CCOCC2)sc2c1CC(C)(C)OC2	i	i	i	i	i	i
COc1cccc(OC)c1OCC(C)CNCC1CCCO1 (stereo not drawn)	i	i	i	52.0	i	i
O=C(COC(=O)c1cccc(NC(=O)c2ccco2)c1)c1ccc(Br)cc1	i	i	i	i	i	i
CCOc1ccccc1Oc1c(C)oc2c(CN3CCN(CCO)CC3)c(O)ccc2c1=O	nt	i	i	i	3.91	i
COC(=O)C1=C(C)NC2=C(C(=O)CC(C)(C)C2)C1c1cccc(C)n1 (stereo not drawn)	nt	i	i	i	3.68	i
CCN(CC)c1ccc(C2C(C(=O)OC)=C(C)NC(C)=C2C(=O)OC)cc1	i	i	i	i	i	i
CCCCC(=O)Nc1cc2nn(-c3ccc(OC)cc3)nc2cc1C	nt	i	i	i	3.6	i
COc1ccc(OC)c(C(C)NC(=O)c2ccco2)c1 (stereo not drawn)	i	i	i	i	i	i
CCN1CCCC1Cn1cnc2c([nH]c3ccc(C)cc32)c1=O (stereo not drawn)	nt	i	i	i	2.3	i
Cc1cc(C)c2c(=O)n(CC(=O)NCCCN3CCOCC3)sc2n1	i	i	i	i	i	i
COc1ccc2oc(-c3ccccc3)c(C(N)=O)c2c1	nt	i	i	i	2.08	i
CCn1c2ccccc2c2cc(CN3CCN(C(=O)c4ccco4)CC3)ccc21	i	30.0	i	54.0	i	i
SMILES	Spn DPM-DC inh	Spn PMK inh	NADH coupling	MK inhibit	Autofluor 339	A340 absorber
CCC(C)NC(=O)CCNS(=O)(=O)c1ccc(Br)cc1 (stereo not drawn)	i	i	i	i	i	i
COc1cc2nc3c4ccccc4n(CC#N)c3nc2cc1OC	nt	i	i	i	3.8	i
N#C/C(C(=O)N1CCOCC1)=C1/SC=C(c2ccccc2)N1c1ccccc1	i	i	i	i	i	i
O=C(Nc1ccc(-c2nnc(-c3ccccc3)o2)cc1)C(F)(F)F	i	i	i	i	i	i
COc1nc(Nc2ccc(-c3nc4ccccc4o3)cc2)nc(N2CCOCC2)n1	nt	i	i	i	3.7	i
Cc1nn(-c2ccccc2)c(C)c1C(=O)Nc1nnc(-c2ccco2)o1	i	i	i	i	i	i
CCOC(=O)c1ccccc1NS(=O)(=O)c1ccccc1F	i	i	i	i	i	i
COc1ccc(C2C=C(c3ccccc3)Nc3ncnn32)cc1 (stereo not drawn)	nt	i	i	i	3.39	i
COc1ccc(N2CCN(c3cc(C)c4ccc(O)cc4n3)CC2)cc1	nt	i	i	i	2.1	i
CCOC(=O)c1oc2cc(O)ccc2c(=O)c1-c1ccccc1OC	i	i	i	i	i	i
CC(C)C1Oc2ccccc2N(CC(=O)NCCCN2C(C)CCCC2C)C1=O (stereo not drawn)	i	i	i	47.0	i	i
CC(C)COC(=O)n1c(SCC(=O)N(C)C)nc2ccccc21	i	i	i	i	i	i
